Laboratory results published in ChEMBL document CHEMBL4513216, “Probing the Open Global Health Chemical Diversity Library for Multistage-Active Starting Points for Next-Generation Antimalarials” (ACS Infect Dis, 2020).
The campaign covered roughly 69,000 compounds. About 8,600 (12%) showed an effect of 50% or more. For the sample, strong results were picked, then their nearest neighbours and some compounds at random.

system: Plasmodium berghei; assay: Screen against P. berghei liver stage (PbLuc), transformed with Luciferase, at 10uM; assay type: functional, HepG2; conditions: tested at 10 uM

SMILES | INHIBITION [%]
CN(C)C(=O)Cn1c2c(ccc1=O)CCN(Cc1cnn(C)c1)CC2 | 52.4
CC(=O)N1CCCC1c1cc(Nc2nnc(C)s2)nc(C)n1 (centres undefined) | 26.8
O=C(Cc1cccs1)N1CCn2cc(Cn3cccn3)nc2C1 | -2.72
CS(=O)(=O)NC1CCN(c2cccc(F)c2C#N)CC1 | -12.1
COCC(=O)N1CCC2(CC1)CNc1ccc(F)cc12 | 5.63
O=C(CNc1cc(-n2cnnn2)ccc1F)Nc1cc(F)ccc1F | 46.6
CN(C)Cc1cc(C2CCCN(S(=O)(=O)c3cccc(Cl)c3)C2)nn1C (centres undefined) | -14.2
O=C(Nc1cc(C(F)(F)F)c[nH]c1=O)C1CCNCC1 | 11.9
Cc1ccc(-c2cc(CN(CC(N)=O)CC(C)C)on2)cc1 | 57.8
COCCN(C)C[C@H]1C[C@H](CO)CN(C(=O)c2ccc(=O)n(C)c2)C1 | 50.7
c1nc(CN2CCCC(Cc3ccc(NC4CCCC4)nn3)C2)c[nH]1 (centres undefined) | 13.7
CN(C)Cc1cc(C2CCN(C(=O)C3CC34CCC4)CC2)nn1C (centres undefined) | 8.53
COc1ccc(CN2CCCC2)cc1Oc1ccc(NC(C)=O)cc1 | -5.47
CC(C)Nc1ncnc2c1CCN(C(=O)CCc1ccccc1)CC2 | 61.4
Cn1cc(-c2ncc3c(c2C(=O)O)CCN(Cc2ccccn2)C3)cn1 | 29.4
CCN1CC2(CC1=O)CN(C(=O)c1ccco1)CCN(C(=O)N(C)C)C2 (centres undefined) | 5.14
CCc1cc(N(C)Cc2ccno2)n2nc(C)c(C)c2n1 | -2.73
CN(Cc1ccccc1)C(=O)Cn1nc(N2CCOCC2)ccc1=O | -28.7
O=C(CNc1ccc(OC2CCOC2)cc1)NCc1ccco1 (centres undefined) | -12.1
CCN1CCn2c(C)cnc2C12CCN(C(=O)N(C)C)CC2 | -18.4
COc1ccccc1NC(=O)c1cc2c([nH]c1=O)CCCC2=O | -15.9
CCN(c1ccc(C(=O)N2CCC(C)CC2)cc1)S(=O)(=O)CC | 22.9
Cc1cc(OCc2cccc(F)c2)ccc1NC(=O)C(C)NC(N)=O (centres undefined) | 48.3
Cc1nc(CN2CCc3ncnc(C4CCOC4)c3CC2)cs1 (centres undefined) | -33
CCC1CCCN(S(=O)(=O)c2cnc3onc(C)c3c2)C1 (centres undefined) | 9
CC(C)(C)CC(=O)NC(C)(C(N)=O)c1cccc(Cl)c1 (centres undefined) | 74.5

SMILES | INHIBITION [%]
Cc1cccc(CNC(=O)CC2CCN(Cc3ccccn3)CC2)n1 | 18.3
CC(=O)NCCCNCc1c(C)nn(CC(C)C)c1N(C)C | 61.1
CC(C)c1nc(C2CCCN2Cc2ccno2)no1 (centres undefined) | 17
Cc1cc(C)n(CC2CN(Cc3cnc(C)s3)CCO2)n1 (centres undefined) | 28.8
Cc1n[nH]c(C2CN(CCc3cccs3)CCO2)n1 (centres undefined) | 35.3
CSc1ccc(S(=O)(=O)N2CCCCC2CCNC(C)=O)cc1 (centres undefined) | 11.8
Cc1ccc(C(C)N(C)Cc2nc3c(cnn3C)c(=O)[nH]2)s1 (centres undefined) | -30.38
Cn1nc(-c2ccc(F)cc2)cc1C(=O)NCCn1ccnc1 | -0.232
Cc1nn(C)c2c(N(C)Cc3ccco3)nc(C3CC3)nc12 | 19.7
Cc1ccccc1OCCC(=O)OC(C)C(=O)Nc1sccc1C(N)=O (centres undefined) | 45.1
c1cncc(N2CCO[C@H]3CN(CC4CCOC4)C[C@H]32)c1 (some centres undefined) | 62
CCn1cc(N)c(-c2nnc3n2CCC3)n1 | 24.8
Cn1cc(N2CCC3(CCN(Cc4nccs4)C3)C2=O)cn1 (centres undefined) | 26.2
O=C(c1ccnnc1)N1C[C@H](OCC2CCOCC2)[C@H]2OCCC[C@H]21 | 4.68
CNc1cc2c(nn1)CCN(C(=O)c1ccc3c(c1)CCC3)C2 | 27.4
Cc1ccc(NCc2cnc3n2CCN(c2ncccn2)CC3)nn1 | 35.2
CS(=O)(=O)N1CCC(Cc2cnc(Br)cn2)C1 (centres undefined) | -29.9
CN(C)c1cc(C(=O)N2CCN(c3nccs3)CC2)ccn1 | -43.9
Cc1cnn(CC2CCCCN2C(=O)c2ccc(N(C)C)nc2)c1 (centres undefined) | -4.16
Cc1cn2c(n1)C(CNCC1=Cc3cc(Cl)ccc3OC1)CCC2 (centres undefined) | 90.2
CCOc1ccc(C(F)(F)F)cc1NC(=O)N1CCC(C(N)=O)CC1 | -3.21
O=c1[nH]c2cn(-c3ccc(Br)cc3)c(=O)n2[nH]1 | 31.6
Cc1cnn(CC2CN(Cc3ccc(-n4cccn4)cc3)CCO2)c1 (centres undefined) | 40
Cc1ccc(CN2CCC3(CC2)CCN(Cc2ccoc2)CC3)cc1 | -34.6
CCCc1cc(CN(C)C2CC(C)(C)NC(C)(C)C2)n[nH]1 | 11.6
c1ccc2ncc(CC3CCNCC3)cc2c1 | -0.232

SMILES | INHIBITION [%]
O=C(NCc1cccnc1)C1=NOC2(CCN(C(=O)N3CCCC3)C2)C1 (centres undefined) | -50.9
COc1ccnc(N2CCN(C(=O)Cc3ccn(C(C)C)n3)CC2)n1 | -47.6
O=C(c1ncn2c1CNS(=O)(=O)c1ccccc1-2)N1CCCCCC1 | 68.4
O=C(CN1CCN(C(=O)c2ccccc2)CC1)Nc1ccc(Br)cn1 | 47.3
Cn1c(=O)[nH]c(=O)n2c(CC(=O)NCc3ccccc3)cnc12 | 19.3
O=C(NCCc1ccccn1)C1(n2cnnn2)CCCCC1 | 46.4
Cc1nc(N2CCCC2)nc2c1CN(C(=O)N1CCOCC1)CC2 | 34.9
COc1ccccc1OC1CCN(c2ccncc2)CC1 | -2.93
Cc1ccc(CN2CCN(C(=O)c3ccccc3O)C(C)C2=O)cc1 (centres undefined) | 37.6
Cc1ccc(N2CCN(CC3CC3)C3(CCN(C(C)C)CC3)C2=O)cn1 | 27.5
COc1ccc(C2CCCN2c2cnccn2)c(OC)c1 (centres undefined) | 31.6
CC(C)n1ccnc1CN1CCCN(C(=O)CC2CCCO2)CC1 (centres undefined) | -32
C=C(C)CN(CC)C(=O)Nc1ccccc1CN(C)C(C)=O | 28.7
O=C(COCC(F)(F)F)N1CCCC(n2cccn2)C1 (centres undefined) | 39.5
CC(CCc1ccc(F)c(F)c1)NS(=O)(=O)Cc1ccon1 (centres undefined) | 53.5
CCS(=O)(=O)N(C)C1CCN(C(=O)c2cccc(Cl)c2)CC1 | 61.8
CCN(CC1CCCO1)C(=O)NCCNC(=O)c1ccccc1F (centres undefined) | 34.5
CC(C)CCN1C2(CCN(C(=O)N(C)C)C2)c2ccccc2S1(=O)=O (centres undefined) | 6.55
CSc1ncnc(NCc2ccco2)c1C#N | 9
CS(=O)(=O)NC1CC(=O)N(c2ccccc2Cl)C1 (centres undefined) | 28.7
O=C(Cc1ccc(F)c(Br)c1)N1CCN(CCO)CC1 | 66.7
COC(=O)c1ccc(-c2ccc(/C=C3\C(=O)NC(=N)N3C)o2)cc1 | 34.2
Cc1nc(CO[C@@H]2CN(Cc3nccs3)[C@@H]3COC[C@@H]32)cs1 | -56.3
O=C(NCCCO)c1nnsc1-c1ccc(Cl)cc1 | 31.7
CN1CCC(NC(=O)c2cc(F)cc(Cl)c2O)C1=O (centres undefined) | 26.5
O=C(c1ccc(Br)o1)N1CCN(Cc2ccc(F)cc2)CC1 | 62.5

SMILES | INHIBITION [%]
COc1ccc(-c2nnc(CN3CCCC3Cn3cncn3)o2)cc1 (centres undefined) | 45.1
CN1CCC(c2nnc3ccc(C(=O)N4CCCCC4)cn23)C1 (centres undefined) | 82.8
CNC(=O)C1CN(Cc2cc(C)on2)CCN(C(C)=O)C1 (centres undefined) | -21.6
CCCNC(=O)c1cc(C(C)C)nc(N2CCCC2)n1 | 32.5
O=C(Cc1ccsc1)N1CCN(CC2CC2)c2ncccc2C1 | 29.4
CCN1CC2(CCC1=O)CCN(C(=O)c1ccc(Cl)cc1O)CC2 | 36.8
CCOc1nn(CC)cc1-c1nnc(SCC)n1C | 15
Cc1cc(CN2CCN(c3ccc4nncn4n3)CC2)no1 | 26.5
COc1cccc(-c2noc(CN3CCOCC3C)n2)c1 (centres undefined) | -7.35
CC(C)(C)C(=O)N1C[C@H](c2ccsc2)[C@H]2CN(C3CCCC3)CC[C@H]21 | 34.1
CCN(CC)S(=O)(=O)N1CCCC1c1nnc2n1CCCCC2 (centres undefined) | 20.9
Cn1cc(C2CC(=O)NC23CCN(CC2CC2)CC3)cn1 (centres undefined) | 48.7
CN(C(=O)CCC(F)(F)F)c1cccc2ncccc12 | 71.4
Cc1cccc(N2CCN(C(=O)c3c(C)nn(C)c3C)CC2)c1C | 54.8
Cc1cnc(CN(C)C(=O)C23CNCC2CNC3)[nH]1 (centres undefined) | 58.4
Cn1cc(C[C@H]2[C@H](N3CCOCC3)CCN2C(=O)c2ccc[nH]2)cn1 | 55.5
C[C@@H]1CN(CC(C)(C)N2CCCCC2)C[C@@]1(O)C1CC1 | 31.7
Cc1noc(C)c1CC(=O)N1CCC(c2ccn3nccc3n2)CC1 | -27.8
CCN(Cc1ccncc1)C1CCCN(Cc2ccc(F)cc2OC)C1 (centres undefined) | 25.5
O=C(NCCNC1CCCCC1)c1cccs1 | -2.11
COc1c(CNC2CCc3c(F)cccc32)c(C)nn1C (centres undefined) | -16
CCNC(=O)NC(=O)C(C)Nc1ccccc1OCCOC (centres undefined) | 29.8
CCN(CC)C(=O)CN1CCCC(c2nc(C)c3c(n2)N(C)CCC3)C1 (centres undefined) | 36
CC(Cn1ccnc1)NC(=O)C1(c2ccccc2)CC1 (centres undefined) | 46.2
CN(c1ccc(C(=O)NCCCN2CCCCC2)c(Cl)c1)S(C)(=O)=O | 70.4
Cc1nc(CN2CCCN(C(=O)c3c(C)oc(C)c3C)CC2)cs1 | -4.16
